Measurements reported in PubChem BioAssay.
Where “and” joins values, the source holds several entries; their conditions need not be identical. Equal entries are not always repeated. Results filed as inconclusive are left out. Calls of active or inactive are those of the source.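 The calls were made as follows, unless noted: active = normalized viability below 100% at a tested concentration; inactive = the rest.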

Key:
[1] = viability loss in pontine glioma line – cell-based, SU-DIPG-XXV, MIPE5.0, CellTiter-Glo, qHTS, dose response (AID 1347065; cut-off not given, nearly all actives have AC50 up to about 26 µM;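 also: cells exposed to compound for 48 hours before ATP readout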); settings: CellTiter-Glo ATP luminescence
[2] = growth inhibition of DIPG cells – cell-based, MIPE4.0 library, CellTiter-Glo luminescence, qHTS (AID 1347066; cut-off not given, nearly all actives have AC50 up to about 30 µM;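 also: cells exposed to compound for 48 hours before readout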); settings: SU-DIPG-VI viability, CellTiter-Glo ATP luminescence
[3] = JHH-DIPG-1 glioma cell viability, MIPE5.0 library, CellTiter-Glo luminescence, qHTS (AID 1347067; cut-off not given, nearly all actives have AC50 up to about 26 µM;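 also: cells exposed to compound for 48 hours before readout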); settings: JHH-DIPG-1 glioma viability, CellTiter-Glo ATP luminescence
[4] = growth inhibition of DIPG cells – cell-based, MIPE5.0 library, qHTS (AID 1347068; cut-off not given, nearly all actives have IC50 up to about 30 µM;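 as to IC50: cells exposed to compound for 48 hours before viability readout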); settings: SU-DIPG-XXV viability
[5] = viability loss with induced miR-34 in A549 – imaging, A549 dox-inducible miR-34, nuclei and caspase counts, primary screen (AID 1347080;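 active = compounds whose cell count with miR-34 switched on is under 0.7 times the count with it off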); settings: A549 miR-34 inducible, Hoechst nuclei count, 48 h
[6] = compounds altering HSF1 focus formation in cells – imaging, Selleck Cancer Library (AID 1347162; in the data active = plate-normalised HSF1 focus index below about 0.46); settings: human cells, HSF1 nuclear foci imaging, at 10 µM; SSMD: measured here: HSF1 foci SSMD mean; cell count: measured here: cell number; plate-normalised HSF1 focus index: stronger effect = lower value
[7] = MELAS cybrid and Rieske KO viability enhancers – cell-based, MELAS cybrids, Rieske KO mouse fibroblasts, CellTiter-Glo, primary screen (AID 1508586;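 active = mean z-score across replicates of 1.96 or higher in either the MELAS or the Rieske mutant cell line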;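 also: z relative to plate mean and SD of compound and empty wells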); settings: low glucose
[8] = drug combination growth inhibition, ovarian cancer – cell-based, oncology-focused library, rucaparib conditional, profiling panel (AID 1508598); settings: patient-derived ovarian cancer cells, CellTiter-Glo viability, 144 h, stronger effect = lower value
[9] = target: NAD(+) hydrolase SARM1 (Homo sapiens) (UniProt Q6SZW1); experiment: blocking NAD cleavage by SARM1 SAM-TIR – cell lysate, NAD-Glo luminescence (AID 1508614;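 active = compound whose remaining NAD level is above about 45 nM, limit read from the data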;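 also: higher remaining NAD means stronger inhibition of SARM1 NADase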); settings: SAM-TIR HEK293T lysate NADase, at 1 µM, stronger effect = higher value
[10] = target: Mitogen-activated protein kinase 7 (Homo sapiens) (UniProt Q13164); experiment: Gal4-ERK5 driven luciferase induction – cell-based, HTS, primary screen (AID 1508626;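 active = luciferase signal above three times the same-plate solvent-only control wells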;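 also: luciferase driven by Gal4-ERK5 fusion binding five Gal4 sites before minimal TATA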); settings: HeLa Gal4-ERK5 transactivation, 18 h, at 5 µM, stronger effect = higher value
[11] = galactose survival enhancers in mitochondrial complex I cybrids – cell-based, galactose medium, ATP luminescence, primary screen (AID 1645843;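 active = z-score of at least 1.8 in each of two replicates, scored against plate mean and spread of sample wells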;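 also: positive z means more ATP and so rescue of galactose-driven cybrid death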); settings: complex I mutant cybrid cells, 72 h, stronger effect = higher value
[12] = blockers of cellular phospholipid synthesis – cell-based, LOPAC library, screen 4, primary screen (AID 1347384; call rule not given here); settings: animal cells, phospholipid biosynthesis inhibition screen; at 10 µM
[13] = stronger effect = lower value, cell number ratio, induced over uninduced
[14] = measured here: relative caspase fold change +Dox/-Dox
[15] = measured here: total cells with miR-34 induction, stronger effect = lower value
[16] = measured here: total cells without miR-34 induction
[17] = MELAS cybrid survival, CellTiter-Glo 48 h, stronger effect = higher value
[18] = Rieske KO mouse fibroblast survival, CellTiter-Glo 72 h

Sequence of NAD(+) hydrolase SARM1 (Homo sapiens) (Q6SZW1 whole entry, looked up, the tested form may be a part): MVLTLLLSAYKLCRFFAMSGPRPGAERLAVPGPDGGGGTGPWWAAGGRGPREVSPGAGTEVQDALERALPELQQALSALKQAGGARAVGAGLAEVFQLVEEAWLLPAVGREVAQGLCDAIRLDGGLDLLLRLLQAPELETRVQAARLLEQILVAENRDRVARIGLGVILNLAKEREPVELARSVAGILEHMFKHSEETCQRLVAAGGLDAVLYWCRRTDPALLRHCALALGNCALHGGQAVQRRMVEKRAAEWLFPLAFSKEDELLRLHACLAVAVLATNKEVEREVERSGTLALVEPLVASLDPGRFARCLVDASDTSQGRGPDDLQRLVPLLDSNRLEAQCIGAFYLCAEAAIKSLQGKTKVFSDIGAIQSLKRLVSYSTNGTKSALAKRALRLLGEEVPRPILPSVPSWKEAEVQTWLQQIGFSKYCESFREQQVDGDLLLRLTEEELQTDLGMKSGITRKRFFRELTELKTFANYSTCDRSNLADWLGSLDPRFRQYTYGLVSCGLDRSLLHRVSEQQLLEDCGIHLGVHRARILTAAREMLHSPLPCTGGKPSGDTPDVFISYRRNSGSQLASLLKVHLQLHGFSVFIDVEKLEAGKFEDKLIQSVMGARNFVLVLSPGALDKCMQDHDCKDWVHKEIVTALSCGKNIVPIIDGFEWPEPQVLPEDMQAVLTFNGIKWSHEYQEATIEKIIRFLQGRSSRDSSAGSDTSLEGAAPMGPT
Sequence of Mitogen-activated protein kinase 7 (Homo sapiens) (Q13164 whole entry, looked up, the tested form may be a part): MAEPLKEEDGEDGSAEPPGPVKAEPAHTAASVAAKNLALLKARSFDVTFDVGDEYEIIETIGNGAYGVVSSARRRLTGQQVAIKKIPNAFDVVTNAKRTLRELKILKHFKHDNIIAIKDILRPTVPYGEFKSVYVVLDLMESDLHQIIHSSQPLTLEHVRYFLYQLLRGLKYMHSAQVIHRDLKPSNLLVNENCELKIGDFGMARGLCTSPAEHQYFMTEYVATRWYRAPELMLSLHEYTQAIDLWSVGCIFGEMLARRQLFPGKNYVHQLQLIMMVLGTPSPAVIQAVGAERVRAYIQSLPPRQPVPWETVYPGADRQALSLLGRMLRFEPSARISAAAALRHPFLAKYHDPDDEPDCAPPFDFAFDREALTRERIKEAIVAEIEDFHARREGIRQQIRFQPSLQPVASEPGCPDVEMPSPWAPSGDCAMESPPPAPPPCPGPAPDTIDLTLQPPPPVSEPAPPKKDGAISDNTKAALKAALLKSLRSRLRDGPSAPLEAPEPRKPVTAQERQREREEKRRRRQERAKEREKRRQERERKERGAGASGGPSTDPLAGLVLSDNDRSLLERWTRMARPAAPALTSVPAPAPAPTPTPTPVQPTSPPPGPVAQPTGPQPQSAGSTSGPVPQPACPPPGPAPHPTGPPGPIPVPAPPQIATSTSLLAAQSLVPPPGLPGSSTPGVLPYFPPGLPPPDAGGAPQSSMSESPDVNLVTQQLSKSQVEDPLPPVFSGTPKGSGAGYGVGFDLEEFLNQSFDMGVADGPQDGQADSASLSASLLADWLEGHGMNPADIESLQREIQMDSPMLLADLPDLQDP

COc1cc2c(Nc3ccc(Br)cc3F)ncnc2cc1OCC1CCN(C)CC1
-3.85: SSMD [6]
active: AC50 [1] 14.8 µM | AC50 [2] 20.9 µM | AC50 [3] 20.9 µM | IC50 [4] 26.3 µM | viability ([8]; at 0.000305 µM, OCI-P5x cells, with rucaparib 20 µM, 100% = cells with rucaparib alone) 82.1% | viability ([8]; at 0.000305 µM, OCI-P5x cells, without rucaparib) 95.9% | viability ([8]; at 0.00122 µM, OCI-P5x cells, with rucaparib 20 µM, 100% = cells with rucaparib alone) 92.5% | viability ([8]; at 0.00488 µM, OCI-P5x cells, with rucaparib 20 µM, 100% = cells with rucaparib alone) 87.8% | viability ([8]; at 0.0195 µM, OCI-P5x cells, with rucaparib 20 µM, 100% = cells with rucaparib alone) 90.3% | viability ([8]; at 0.0781 µM, OCI-P5x cells, with rucaparib 20 µM, 100% = cells with rucaparib alone) 88% | viability ([8]; at 0.313 µM, OCI-P5x cells, with rucaparib 20 µM, 100% = cells with rucaparib alone) 83.3% | viability ([8]; at 1.25 µM, OCI-P5x cells, with rucaparib 20 µM, 100% = cells with rucaparib alone) 78.7% | viability ([8]; at 5 µM, OCI-C5x cells, with rucaparib 10 µM, 100% = cells with rucaparib alone) 55.4% | viability ([8]; at 5 µM, OCI-C5x cells, without rucaparib) 51.8% | viability ([8]; at 5 µM, OCI-P5x cells, with rucaparib 20 µM, 100% = cells with rucaparib alone) 43.9% | viability ([8]; at 5 µM, OCI-P5x cells, without rucaparib) 78.9%
4710: cell count [6]
-0.742: z-score [7, 18]
1.03: fold change [5, 14]
1950: cell count [5, 16]
1750: cell count [5, 15]
inactive: fold change [5, 13] 0.896 | plate-normalised HSF1 focus index [6] 0.799 | z-score [7, 17] -0.0745 | viability ([8]; at 0.000305 µM, OCI-C5x cells, with rucaparib 10 µM, 100% = cells with rucaparib alone) 108% | viability ([8]; at 0.000305 µM, OCI-C5x cells, without rucaparib) 109% | viability ([8]; at 0.00122 µM, OCI-C5x cells, with rucaparib 10 µM, 100% = cells with rucaparib alone) 103% | viability ([8]; at 0.00122 µM, OCI-C5x cells, without rucaparib) 106% | viability ([8]; at 0.00122 µM, OCI-P5x cells, without rucaparib) 100% | viability ([8]; at 0.00488 µM, OCI-C5x cells, with rucaparib 10 µM, 100% = cells with rucaparib alone) 122% | viability ([8]; at 0.00488 µM, OCI-C5x cells, without rucaparib) 111% | viability ([8]; at 0.00488 µM, OCI-P5x cells, without rucaparib) 104% | viability ([8]; at 0.0195 µM, OCI-C5x cells, with rucaparib 10 µM, 100% = cells with rucaparib alone) 110% | viability ([8]; at 0.0195 µM, OCI-C5x cells, without rucaparib) 118% | viability ([8]; at 0.0195 µM, OCI-P5x cells, without rucaparib) 112% | viability ([8]; at 0.0781 µM, OCI-C5x cells, with rucaparib 10 µM, 100% = cells with rucaparib alone) 111% | viability ([8]; at 0.0781 µM, OCI-C5x cells, without rucaparib) 118% | viability ([8]; at 0.0781 µM, OCI-P5x cells, without rucaparib) 101% | viability ([8]; at 0.313 µM, OCI-C5x cells, with rucaparib 10 µM, 100% = cells with rucaparib alone) 112% | viability ([8]; at 0.313 µM, OCI-C5x cells, without rucaparib) 113% | viability ([8]; at 0.313 µM, OCI-P5x cells, without rucaparib) 103% | viability ([8]; at 1.25 µM, OCI-C5x cells, with rucaparib 10 µM, 100% = cells with rucaparib alone) 111% | viability ([8]; at 1.25 µM, OCI-C5x cells, without rucaparib) 116% | viability ([8]; at 1.25 µM, OCI-P5x cells, without rucaparib) 102%

CC1=C(C)C(=O)C(C(CCCCCC(=O)O)c2ccccc2)=C(C)C1=O (centres undefined)
10400: cell count [5, 16]
0.844: fold change [5, 14]
inactive: outcome [1] | outcome [2] | outcome [3] | outcome [4] | fold change [5, 13] 0.907 | remaining NAD [9] 10 nM
9450: cell count [5, 15]

COc1ccnc(CS(=O)c2nc3ccc(OC(F)F)cc3[nH]2)c1OC (centres undefined)
4.32 and 0.927: fold change [5, 14]
inactive: outcome [1] | outcome [2] | outcome [3] | outcome [4] | fold change [5, 13] 0.948 and 0.839 | z-score [7, 17] 0.74 | remaining NAD [9] 10 nM | luciferase signal [10] 56 AU | z-score [11] 1.18
12600 and 10700: cell count [5, 16]
12000 and 8980: cell count [5, 15]
-0.32: z-score [7, 18]

C[C@@H]1CN(c2c(F)c(N)c3c(=O)c(C(=O)O)cn(C4CC4)c3c2F)C[C@H](C)N1
-0.511 and -0.3: z-score [7, 18]
9500: cell count [5, 15]
1.37: fold change [5, 14]
inactive: outcome [1] | outcome [2] | outcome [3] | outcome [4] | fold change [5, 13] 0.881 | z-score [7, 17] -0.149 and 0.182 | remaining NAD [9] 10 nM | z-score [11] 0.565
10800: cell count [5, 16]

O=C(Nc1ccc([N+](=O)[O-])cc1Cl)c1cc(Cl)ccc1O
1500 and 2060 and 8890: cell count [5, 15]
1770 and 2000 and 8060: cell count [5, 16]
inactive: fold change [5, 13] 0.851 and 1.03 and 1.1 | z-score [7, 17] -1.03 | remaining NAD [9] 10 nM | luciferase signal [10] 24 AU | z-score [11] -1.18
0.641 and 1.64 and 2.16: fold change [5, 14]
-0.036: z-score [7, 18]
active: AC50 [1] 1.18 µM | AC50 [2] 0.59 µM | AC50 [3] 0.833 µM | IC50 [4] 1.32 µM | outcome [12]

NCCS(=O)(=O)O
1.43 and 3.02: fold change [5, 14]
10200 and 13800: cell count [5, 16]
10100 and 12500: cell count [5, 15]
inactive: outcome [1] | outcome [2] | outcome [3] | outcome [4] | fold change [5, 13] 0.992 and 0.904 | outcome [12] | remaining NAD [9] 10 nM | luciferase signal [10] 80 AU | z-score [11] 0.675

C#C[C@]1(O)CC[C@H]2[C@@H]3CCc4cc(OC)ccc4[C@H]3CC[C@@]21C
inactive: outcome [1] | outcome [2] | outcome [3] | outcome [4] | fold change [5, 13] 0.882 | z-score [7, 17] 1.7 | remaining NAD [9] 10 nM | luciferase signal [10] 80 AU
10400: cell count [5, 16]
0.717: fold change [5, 14]
9180: cell count [5, 15]
0.807: z-score [7, 18]

CC(C)c1ccc2oc3nc(N)c(C(=O)O)cc3c(=O)c2c1
9060: cell count [5, 15]
9490: cell count [5, 16]
inactive: outcome [1] | outcome [2] | outcome [3] | outcome [4] | fold change [5, 13] 0.955 | z-score [7, 17] 0.841 | remaining NAD [9] 10 nM | z-score [11] 0.635
-1.05: z-score [7, 18]
1.68: fold change [5, 14]

CN(C)CCc1c[nH]c2ccc(CS(=O)(=O)N3CCCC3)cc12
-0.352: z-score [7, 18]
7640: cell count [5, 16]
inactive: outcome [1] | outcome [2] | outcome [3] | outcome [4] | fold change [5, 13] 0.94 | z-score [7, 17] -0.0807 | remaining NAD [9] 10 nM | luciferase signal [10] 52 AU
1.05: fold change [5, 14]
7180: cell count [5, 15]

Nc1ccc(S(N)(=O)=O)cc1
1.61 and 1.13 and 2.65: fold change [5, 14]
inactive: outcome [1] | outcome [2] | outcome [3] | outcome [4] | fold change [5, 13] 0.863 and 1.01 and 0.955 | z-score [7, 17] -0.359 and -1 | remaining NAD [9] 10 nM | luciferase signal [10] 164 AU
10100 and 8510 and 12900: cell count [5, 16]
0.662 and -0.707: z-score [7, 18]
8720 and 8600 and 12400: cell count [5, 15]

CCCCCN(C)CCC(O)(P(=O)(O)O)P(=O)(O)O
inactive: outcome [1] | outcome [2] | outcome [3] | outcome [4] | outcome [12] | remaining NAD [9] 10 nM
